The target of this assay is Genome polyprotein (Poliovirus type 1 (strain Mahoney)) (UniProt P03300). Kind of assay: inhibitors of poliovirus polymerase RNA elongation – biochemical, fluorescence polarization, total intensity, primary screen (AID 588519). On z-score: compound at 16.7 µg/mL. The conditions noted are these: stronger effect = lower value; for % elongation: compound at 16.7 µg/mL; for z-score: measured here: FP z-score.
Where [1] appears, read: measured here: total intensity read-out.

In all, about 150,000 compounds went through this assay and about 1,000 (0.67%) were called active. No stated cut-off is given here; in the data, active means % elongation below about 90%; inactive means the rest, inconclusive results apart. The sample as a whole holds a higher share of actives than the screen did.

From PubChem BioAssay AID588519 (ICCB-Longwood Screening Facility, Harvard Medical School, 2011) come the findings set out here.

Sequence of Genome polyprotein (Poliovirus type 1 (strain Mahoney)) (P03300 1749-2209 limits assumed): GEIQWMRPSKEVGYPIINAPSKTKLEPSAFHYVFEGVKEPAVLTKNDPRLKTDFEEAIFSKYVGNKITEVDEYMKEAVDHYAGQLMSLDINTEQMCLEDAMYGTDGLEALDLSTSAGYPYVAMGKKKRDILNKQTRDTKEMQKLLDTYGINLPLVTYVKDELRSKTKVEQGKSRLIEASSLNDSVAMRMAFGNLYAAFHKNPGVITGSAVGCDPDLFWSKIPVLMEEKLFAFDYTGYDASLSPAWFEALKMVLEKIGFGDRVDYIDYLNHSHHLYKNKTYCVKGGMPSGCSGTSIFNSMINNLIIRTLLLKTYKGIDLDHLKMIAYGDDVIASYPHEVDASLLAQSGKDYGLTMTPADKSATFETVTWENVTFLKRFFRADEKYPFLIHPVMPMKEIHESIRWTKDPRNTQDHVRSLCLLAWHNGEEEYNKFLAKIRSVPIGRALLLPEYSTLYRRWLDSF

With `O=C(COC(=O)c1cccs1)NCc1cccs1`, the % elongation was 100% (inactive) and the z-score was -0.1. Besides, under setting [1], the % elongation amounted to 101%.
The matching figures for `CCC1CN2CCC34c5ccccc5NC3C(C)C1CC24` (configuration not stated): 101% (inactive), 0.3 and 104%.
Consider `Nn1c(SCC(=O)Nc2ccc(S(=O)(=O)N3CCCC3)cc2)nnc1-c1ccccc1`, for which the % elongation is 76% (active) and the z-score was -5.5. In addition, under setting [1], the % elongation worked out at 80%.
The matching figures for `CCNC(=O)N1c2ccccc2Sc2ccccc21`: 101% (inactive), 0.2 and 103%.
The matching figures for `CC(C)Sc1n[nH]c(=S)n1N`: 83% (active), -1.9 and 88%.
`NC(=O)c1cccc(N2C(=O)c3ccccc3C2=O)c1`: the % elongation is 105% (inactive) and the z-score amounted to 0.2. The % elongation under setting [1] is 102%.
On the same counts, the results for `Clc1ccc(/C=N\N2CCN(c3ccccc3)CC2)cc1` are 108% (inactive), 1.3 and 100%.
On the same counts, the results for `O=C(CN1CCN(S(=O)(=O)c2ccc3[nH]c(=O)[nH]c3c2)CC1)N1CCCCCC1` are 86% (active), -1.1 and 93%.
On the same counts, the results for `CC(C)CCSc1nc2ncn(C)c2c(=O)[nH]1` are 104% (inactive), 0.4 and 108%.
As to `CCOC(=O)c1c(N)sc2c1CC(C)(C)OC2`, the % elongation was 103% (inactive) and the z-score is 0.4. Further, the % elongation under setting [1] worked out at 106%.
For `Cc1ccc(-n2c(C)cc(C(=O)CN3CC(C)OC(C)C3)c2C)cc1` (configuration not stated), the % elongation is 100% (inactive) and the z-score was -0.2. Also, the % elongation under setting [1] came out at 99%.
On the same counts, the results for `CCCCC(=O)Nc1sc2c(c1C#N)CCCC2` are 92% (inactive), -1.4 and 100%.
The matching figures for `CCn1c2ccccc2c2cc(P(=S)(OC)OC)ccc21`: 81% (active), -2.3 and 86%.
As to `CCn1c(=O)c(=O)n(CC)c2cc(N3CCCCC3)c(NC(=O)c3ccc(Cl)cc3)cc21`, the % elongation is 90% (active) and the z-score was -4.3. Under setting [1], the % elongation turned out to be 85%.
With `Cc1noc(C)c1CSc1nnc(-c2ccccc2Br)n1Cc1ccccc1`, the % elongation was 96% (inactive) and the z-score was -0.6. Besides, the % elongation under setting [1] amounted to 102%.
The matching figures for `COc1ccccc1CNCc1ccc(C(=O)O)s1`: 108% (inactive), 0.4 and 113%.
On the same counts, the results for `COc1ccc2c(c1)Cc1sc(NC(=O)c3ccccc3Br)nc1-2` are 59% (active), -7.3 and 63%.
`O=C(Sc1ccc(Oc2ccc(SC(=O)c3ccco3)cc2)cc1)c1ccco1`: the % elongation is 44% (active) and the z-score is -11.5. Besides, the % elongation under setting [1] came to 51%.
The matching figures for `CC(C)NC(=O)CCc1c[nH]c2ccccc12`: 62% (active), -4.7 and 68%.
On the same counts, the results for `COC(=O)C(Cc1ccccc1)NC(=O)c1n[nH]c(=O)c2ccccc12` (configuration not stated) are 101% (inactive), -0.2 and 100%.
Regarding `O=C(ON1C(=O)CCC1=O)c1ccccc1`, the % elongation is 80% (active) and the z-score was -2.1. Also, under setting [1], the % elongation came to 89%.
Regarding `C=CCN1CCN(C(c2ccc(C)cc2)c2nnnn2C2CCCC2)CC1` (configuration not stated), the % elongation is 103% (inactive) and the z-score is 0.4. In addition, the % elongation under setting [1] amounted to 102%.
Turning to `COc1ccc(-c2noc(CC(=O)N(C)c3ccccc3)n2)cc1`, the % elongation was 106% (inactive) and the z-score amounted to 0.7. Besides, the % elongation under setting [1] was found to be 100%.
On the same counts, the results for `COc1ccc(CN2CNc3c(c(C)nn3-c3ccccc3)C2)cc1` are 100% (inactive), -1 and 106%.
For `Cc1ccc(Cn2nc(C)c(/C=C/C(=O)OCc3nc4ccccc4c(=O)n3CC#N)c2C)cc1`, the % elongation was 108% (inactive) and the z-score was 0.9. Besides, the % elongation under setting [1] came to 119%.
The matching figures for `O=S(=O)(NC1CCCCC1N1CCCCC1)c1ccc(Cl)cc1` (configuration not stated): 104% (inactive), 0.2 and 96%.
The matching figures for `CCC(c1nnc(SCc2nc3sc4c(c3c(=O)[nH]2)CCC4)n1Cc1ccccc1)N(C)C` (configuration not stated): 114% (inactive), 2 and 106%.
The matching figures for `Cc1cc(C(=O)COc2ccc(-n3ccnc3)cc2)c(C)n1-c1ccc2c(c1)OCO2`: 103% (inactive), 0.1 and 107%.
For the compound `COc1ccc(O)c(C(=O)c2cnn3c(N)nnc3c2)c1`, the % elongation is 84% (active) and the z-score is -2.3. Moreover, the % elongation under setting [1] is 84%.
The matching figures for `COc1ccc(-c2csc(=Nc3ccccc3)n2C)cc1`: 105% (inactive), 0.5 and 102%.
Turning to `COC(=O)COc1ccc(CSc2nc3ccccc3c(=O)n2C)cc1`, the % elongation was 100% (inactive) and the z-score amounted to -0.3. Besides, the % elongation under setting [1] was found to be 95%.
On the same counts, the results for `CN(Cc1ccccc1)C(=O)Cn1cnc(S(=O)(=O)N2CCCC2)c1` are 103% (inactive), 1 and 101%.
Take `COc1ccc(-c2cc(C(=O)Nc3sc4c(c3C(N)=O)CCCC4)no2)cc1`: the % elongation was 100% (inactive) and the z-score was determined as -0.5. Moreover, under setting [1], the % elongation stood at 102%.
For the compound `CCOCCCNC(=O)c1c(NC(=O)Cc2coc3ccc(C)cc23)sc2c1CCC2`, the % elongation is 116% (inactive) and the z-score is 0.1. Also, the % elongation under setting [1] came out at 114%.
On the same counts, the results for `Cc1cccc(OCCOc2ccc(Br)cc2/C=C2\SC(=S)NC2=O)c1` are 101% (inactive), -0.2 and 104%.
On to `Cc1[nH]nc2c1C1C(C2)C1(C)C` (configuration not stated), for which the % elongation was 76% (active) and the z-score is -7.4. Moreover, the % elongation under setting [1] is 105%.
Turning to `Cc1nnc2ccc(-c3ccc(NS(=O)(=O)c4ccc5c(c4)OCCO5)cc3)nn12`, the % elongation is 99% (inactive) and the z-score is -1.2. Under setting [1], the % elongation was 102%.
On the same counts, the results for `O=c1c(Cl)c(NC2CC2)cnn1-c1ccccc1` are 102% (inactive), 0.2 and 103%.
The matching figures for `CC1(C)CC(=O)C=C(Nc2sc3c(c2C#N)CCCC3)C1`: 98% (inactive), -1 and 97%.
As to `NC(=S)N1CCCCC1`, the % elongation was 99% (inactive) and the z-score was -0.1. Moreover, the % elongation under setting [1] turned out to be 100%.
On the same counts, the results for `COc1ccc(OCCCn2c(C3CC(=O)N(c4ccc(F)cc4)C3)nc3ccccc32)cc1` (configuration not stated) are 109% (inactive), 0.4 and 110%.
On the same counts, the results for `CC[n+]1c(C)n(-c2ccccc2)c2ccc(N)cc21` are 102% (inactive), 0.2 and 106%.
`O=c1c(C=Nc2cc(Cl)ccc2O)c(O)n(C2CCCCC2)c(=O)n1C1CCCCC1`: the % elongation is 100% (inactive) and the z-score is 0. In addition, the % elongation under setting [1] turned out to be 100%.
Turning to `Cc1cccc(OCCCC(=O)Nc2sc3c(c2C(N)=O)CCC(C)C3)c1` (configuration not stated), the % elongation is 101% (inactive) and the z-score came out at -0.6. Under setting [1], the % elongation turned out to be 102%.
As to `N#CCCn1c(SCC(=O)NCCSc2ccc(Cl)cc2)nc2ccccc21`, the % elongation was 101% (inactive) and the z-score is -0.2. Moreover, the % elongation under setting [1] was determined as 104%.
The matching figures for `CCOc1cc(C2C(C(=O)OC)=C(C)NC3=C2C(=O)c2ccccc23)ccc1O` (configuration not stated): 112% (inactive), 0.2 and 113%.
For `Cc1cc(=O)[nH]c(SC(C)C(=O)NC2CCCCC2)n1` (configuration not stated), the % elongation was 99% (inactive) and the z-score is -0.4. In addition, the % elongation under setting [1] was 103%.
As to `Cc1cc(SCc2ccccc2)nc2ccccc12`, the % elongation is 103% (inactive) and the z-score was 0.4. The % elongation under setting [1] was 102%.
As to `C=C(C)CNC(=S)N1CCNCC1`, the % elongation is 99% (inactive) and the z-score is 0.1. For the same compound, the % elongation under setting [1] stood at 105%.
